Anesthetic bind – qHTS Assay for Identification of Novel General Anesthetics | Ferritin light chain (Equus caballus), P02791 | apoferritin/1-aminoanthracene competitive binding, fluorescence | Potency, µM (series often up to 77.5 µM), inactives show at the highest dose activity change, negative = displacement, most hits filed as inhibitors | hit rate 0.074% among 350,000 | AID 485281, 2010; also: % is scaled to controls: 0 for no effect and ±100 for the full control effect; nearly all actives have a fitted effect of over 20% in size
Target sequence (P02791 2-175 limits assumed): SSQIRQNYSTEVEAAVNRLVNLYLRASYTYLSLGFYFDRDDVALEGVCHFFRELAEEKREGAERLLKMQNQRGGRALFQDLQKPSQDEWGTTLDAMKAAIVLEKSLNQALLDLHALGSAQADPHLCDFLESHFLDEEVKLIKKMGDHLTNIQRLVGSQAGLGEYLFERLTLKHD
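Probe: 1-aminoanthracene (50% saturated, PBS). Protein: horse-spleen apoferritin, 10 uM. Incubation: 10 min, room temperature. Detection: 380 nm excitation, 535 nm emission. Analysis: normalized response, four-parameter Hill.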
ERG-DNA inh – qHTS for Small Molecule Inhibitors of the ERG Ets/DNA interaction; fluorescence polarization, His-ERG Ets domain / labelled DNA; Potency, µM (series often up to 76.9 µM), for the others: at the top dose FP activity, negative = inhibition, usual class: inhibitors; hit rate 0.028% among 370,000; active = well fitted inhibition curve with a large enough effect in the polarisation, with a control signal flat; inconclusive = small, poorly fitted or top-dose-only effect, or effect the other way, or a change in a side signal; inactive = no such curve, though single readings can be large or run the other way; the % refers to the polarisation;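 also: polarization taken with two DNA probes labelled with fluorescein and Texas red; % of control where 0% means no effect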
Target sequence (P11308 whole entry, looked up, the tested form may be a part): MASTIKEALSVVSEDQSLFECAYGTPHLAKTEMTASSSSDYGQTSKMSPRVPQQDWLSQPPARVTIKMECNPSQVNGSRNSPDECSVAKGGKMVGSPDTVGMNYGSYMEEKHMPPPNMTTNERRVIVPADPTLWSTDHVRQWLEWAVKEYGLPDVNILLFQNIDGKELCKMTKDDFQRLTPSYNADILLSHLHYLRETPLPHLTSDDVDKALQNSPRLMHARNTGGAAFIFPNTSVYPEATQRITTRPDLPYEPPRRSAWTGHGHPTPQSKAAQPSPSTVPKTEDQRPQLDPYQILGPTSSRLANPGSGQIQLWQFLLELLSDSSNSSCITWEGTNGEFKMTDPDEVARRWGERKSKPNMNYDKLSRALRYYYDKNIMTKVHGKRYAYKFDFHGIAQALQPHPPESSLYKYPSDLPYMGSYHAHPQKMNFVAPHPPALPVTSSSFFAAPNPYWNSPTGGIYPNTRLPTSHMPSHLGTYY
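His-tagged ERG Ets domain (1 uM in the protein solution; 300mM KCl, 50mM Tris-HCl, 1mM EDTA, 1mM DTT, pH 7.5) received compound, then a probe mix of 5 nM fluorescein-DNA and 100nM Texas-615-DNA. Fluorescence polarization was read for both dyes.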
BRCA1 expr up – qHTS Assay to Identify Small Molecule Activators of BRCA1 Expression; MCF7-BRCA1-FFLuc reporter, luminescence, 48 h; response scale: scaled: vehicle 0%, 10 µM genistein 100%; Potency, µM (doses to about 46.1 µM), without a hit: at the highest dose activation, usual class: activators; hit rate 1.1% among 380,000; also: nearly all actives have a fitted effect of over 80% in size
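Using MCF7 cells harboring a BRCA1 firefly luciferase reporter, plated 2 h before compound pinning, the screen measured luminescence after 48 h incubation. Responses were normalized to DMSO and 10 microM genistein, then fitted for concentration-effect.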
RGS12 GoLoco inh – qHTS Assay for Inhibitors of RGS12 GoLoco Motif Activity (Red Fluorophore); Gai1:RGS12 GoLoco peptide FP, rhodamine, 10 min; Potency, µM (doses to about 61.6 µM), for the others: at the highest dose activity, negative = inhibition, usual class: inhibitors; hit rate 0.44% among 230,000; AID 880, 2007; active = well fitted inhibition curve with a large enough effect, not every such curve was filed as active; inactive = no such curve, though single readings can be large or run the other way; also: % is scaled to controls: 0 for no effect and ±100 for the full control effect; nearly all actives have a fitted effect of over 30% in size
Numbers without * were called inactive; ? = inconclusive; . = no result shown; ! = not confirmed by another sample; [ ] = dose if it differs, or a comment. Hits are enriched below; roughly 1.2% of the tested compounds scored in any of these assays. Unless noted, calls follow the shape of the dose curve; as a rule, active = well fitted curve in the direction sought with a large enough effect; inconclusive = small, poorly fitted or top-dose-only effect, or another doubt; inactive = no such curve, though single readings can be large; an effect the other way counts as inactive or inconclusive. Potency is read from the fitted curve at half-maximal effect.

SMILES	Anesthetic bind	ERG-DNA inh	BRCA1 expr up	RGS12 GoLoco inh
Nc1cccc(N2C(=O)c3cccc4c(N)ccc(c34)C2=O)c1	102%	?	0%	.
CSCCC(=O)Nc1ccc(C(C)=O)cc1	-12%	.	13µM*	3%
CCOc1ccc2nc(NC(=S)N(C)C)sc2c1	-13%	-6%	?	-6%
COc1ccc(CNc2nc(-c3ccc(N(C)C)cc3)nc3ccccc23)c(OC)c1	.	.	.	8.9µM*
Cc1cc(C)c2c(N)c(C(=O)NNC(=O)c3ccccc3)sc2n1	149%	-7%	8.9µM*	-3%
O=C(/C=C/Nc1ccccc1F)c1cccs1	-2%	1%	1%	8.9µM*
COc1ccc(C2=NCN(c3ccc(C)cc3)C(=S)N2)cc1	-7%	2%	4µM*	7%
O=C(NNC(=O)c1cc2ccccc2o1)c1ccc(F)cc1	.	2%	51%	.
C[N+]1(CCCCCCC(=O)/C=N/O)CCCCCC1	-5%	-2%	1%	13µM*
O=C(OCC(=O)N1CCOCC1)c1ccccc1Cc1ccccc1	7%	0%	2µM*	12%
O=C(c1cccs1)N1CCCc2ccccc21	?	5%	-18%	4%
COC(=O)C(C(=O)OC)C1c2ccccc2C=C(C)N1C(=O)OC (stereo not given)	.	.	.	3%[14.2 µM]
Cc1ccccc1Cn1ccc(-c2ccc3c(c2)OCO3)n1	-5%	1%	?	0%
Cc1snc2sc(C(=O)c3ccc(F)cc3)c(N)c12	-3%	-1%	10µM*	8%
O=C(NC(=S)Nc1ccc2nc[nH]c2c1)c1ccccc1	-6%	8%	4µM*	.
O=C(Nc1cccc(Cl)c1)Nc1ccc2nccnc2c1	-12%	2%	?	.
COc1cc(/C=C2/S/C(=N/S(=O)(=O)Cc3ccccc3)NC2=O)c([N+](=O)[O-])cc1OC	-7%	-13%	-20%	25µM*
C(=C\c1ccnc2ccccc12)/c1ccc(N2CCN(c3ccc(/C=C/c4ccnc5ccccc45)cc3)CC2)cc1	.	.	-29%	.
Fc1ccc(-c2cn3cc(Cc4ccccc4)sc3n2)cc1	3%	6%	.	.
Nc1ccc(C(=O)OCC(=O)N2CCOCC2)cc1[N+](=O)[O-]	-15%	-28%	11µM*	1%
O=C(Oc1ccccc1)N1CCCCC1	.	.	8%	.
Cc1ccc(CC(=O)N/N=C/c2ccc3c(c2)OCO3)cc1	-17%	4%	8.9µM*	0%
Cc1ccc(N2C(=O)c3ccccc3C2Nc2ccc(S(=O)(=O)N3CCOCC3)cc2)nc1 (stereo not given)	-14%	-6%	14µM*	1%
CC(C(=O)O)c1ccc(C(=O)c2ccccc2)s1 (stereo not given)	.	13%	14µM*	.
NC(=O)c1c(NC(=O)c2ccncc2)sc2c1CCCC2	-17%	1%	48%	15%
SMILES	Anesthetic bind	ERG-DNA inh	BRCA1 expr up	RGS12 GoLoco inh
CN(C)c1ccc(/C=C2\C=Nc3ccccc32)cc1	.	.	0%	.
Nc1c(C(=O)NCc2ccco2)nnn1-c1ccccc1	-15%	-4%	13µM*	6%
Nc1n[nH]c(N)c1N=Nc1ccc(Cl)cc1	?	-2%	43%	4%
COc1cc(C)nc(N2CCCC(C(=O)NC3CCC(C)CC3)C2)n1 (stereo not given)	-6%	.	3.5µM*	-7%
CN1CCS/C1=C/C=C1\SC(=S)N(CC(=O)O)C1=O	-11%	38%	3%	181%
Cc1cc(C(=O)N/N=C/c2sccc2C)no1	-4%	4%	47%	13%
Clc1ccc(-n2ncc3c(N4CCCCCC4)ncnc32)cc1	1%	5%	-25%	1%
Cn1c(=Nc2ccc(N3CCOCC3)cc2)ccc2ccccc21	-6%	-12%	8%	0.32µM*
CCc1ccc2oc(-c3ccc(C)c(NC(=O)COc4ccccc4Cl)c3)nc2c1	.	.	-3%	.
C=C(C)CSc1nnc(-c2cccc(Cl)c2)n1N	?	-4%	13µM*	3%
COc1cc(N(C)C)c(OC)cc1/C=C/c1ccnc2ccccc12	.	.	-48%	.
Cc1nc(C(C)NC(=O)c2cc(COc3ccc(C)c(C)c3)on2)c(C)s1 (stereo not given)	-39%	-3%	5.6µM*	.
CCOCc1nnc(NC(=O)c2ccc(NC(C)=O)cc2)s1	-2%	5%	-2%	-6%
Cc1ccc(NC(=O)Nc2ccc3c(c2)nc(C)n3C)cc1	-17%	14%	33%	6%
COc1ccccc1/C=C/c1nc2ccccc2[nH]1	.	.	0%	.
Cc1ccc(C(=O)O/N=C2\CCCc3ccccc32)cc1	-24%	-3%	4%[1.84 µM]	-2%
Cc1ccc(NC(=O)COC(=O)CCC(=O)c2cccs2)c(Br)c1	.	-3%	3%	.
Fc1cccc2sc(N3CCOCC3)nc12	-8%	-6%	82%	7%
COc1ccc(NC(=O)n2nc(OC(=O)c3cccs3)cc2N)cc1	-23%	5%	13µM*	1%
CCN(CC)C(=S)SCC(=O)c1c(C)[nH]c2ccccc12	-12%	10%	5%	4%
COC(=O)CCC(=O)OC1(C)C(=O)C=C2C=C(C3CC3)N(c3ccc(OC)cc3)C=C2C1=O (stereo not given)	.	.	.	8%[14.2 µM]
C/C(=N\NC(=O)c1nn(C)c(C)c1Br)c1ccc(NC(=O)C2CCCC2)cc1	-5%	11%	5µM*	.
C=C(C)C1CC=C(C)C(=NNC(=O)c2ccncc2)C1 (stereo not given)	.	-1%	-24%	.
O=C(c1ccccc1)c1cc2ccccc2o1	?	9%	10µM*	10%
Cc1cc2c(s1)c1cnn(CC(=O)N3CCOCC3)c(=O)c1n2C	.	.	14%	.
SMILES	Anesthetic bind	ERG-DNA inh	BRCA1 expr up	RGS12 GoLoco inh
O=C(/C=C/c1cccs1)Nc1nncs1	-13%	12%	69%	5%
O=[N+]([O-])c1cccc(S(=O)(=O)N2CCN(c3nc(-c4ccccc4)nc4ccccc34)CC2)c1	.	.	12%	.
CCCCc1nc2cc(C(=O)N3CCCC3)ccc2o1	-15%	-3%	8.9µM*	.
O=S(=O)(NCC(c1ccco1)S(=O)(=O)c1ccccc1)c1cc(F)ccc1F (stereo not given)	-21%	-2%	.	.
CCc1cccc(CC)c1NC(=O)c1cc(S(=O)(=O)N2CCc3ccccc32)cn1C	-1%	1%	.	.
c1ccc2[nH]c(-c3ccnc4ccccc34)nc2c1	-9%	3%	32%	25µM*!
C[N+](C)(C)CC/C=C1/c2ccccc2CSc2ccccc21	-6%	-6%	9%	2.2µM*
Cn1c(C(=O)NCCC2=CCCCC2)cc2c(=O)n3ccccc3nc21	64%	0%	11µM*	-6%
CCc1cccc(NC(=O)c2sc3nc4n(c(=O)c3c2C)CCC4)c1	-19%	7%	13µM*	.
